According to PubChem BioAssay (EPA / NIEHS):
The source made the active and inactive calls. How the source made its calls: active means hit-call score of the fitted dose curve at least 0.9, where 1 is the maximum; inactive means score below 0.9.

Experiments:
Details in all cases: mRNA level, 48 h; actives raise or lower the signal
[1] = read-out: Insulin-like growth factor-binding protein 1 (IGFBP1), IGFBP1 (gene 3484); test: LTEA_HepaRG_IGFBP1: Life Technologies and Expression Analysis (LTEA) Assay for Insulin-like growth factor-binding protein 1 (IGFBP1) using HepaRG (AID 2283508)
In short: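 Thawed HepaRG cells are plated for 48 h, switched to serum-free induction medium, then dosed in duplicate for another 48 h (100 uM top, half-log steps). Lysates in RLT go to qRT-PCR, and gain or loss of signal is fitted relative to vehicle.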

[2] = read-out: Interleukin 6 (IL6), IL6 (gene 3569); test: LTEA_HepaRG_IL6: Life Technologies and Expression Analysis (LTEA) Assay for Interleukin 6 (IL6) using HepaRG (AID 2283509)
In short: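 HepaRG cells exposed in duplicate for 48 h to eight half-log concentrations, top 100 uM, in 0.5% DMSO serum-free induction medium. mRNA measured by qRT-PCR, normalized to ACTB, GAPDH and POLR2A. Bidirectional fit versus DMSO.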

[3] = read-out: Interleukin 6 Receptor (IL6R), IL6R (gene 3570); test: LTEA_HepaRG_IL6R: Life Technologies and Expression Analysis (LTEA) Assay for Interleukin 6 Receptor (IL6R) using HepaRG (AID 2283510);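 on AC50: TaqMan qRT-PCR signal normalized to ACTB GAPDH and POLR2A housekeeping genes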
In short: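 Differentiated human HepaRG cells, plated 48 h then switched to serum-free induction medium, were dosed in duplicate for 48 h at eight half-log concentrations up to 100 uM in 0.5% DMSO. IL6R mRNA quantified by qRT-PCR, normalized to ACTB/GAPDH/POLR2A; bidirectional fit versus DMSO.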

[4] = read-out: Potassium channel subfamily K member 1 (KCNK1), KCNK1 (gene 3775); test: LTEA_HepaRG_KCNK1: Life Technologies and Expression Analysis (LTEA) Assay for Potassium channel subfamily K member 1 (KCNK1) using HepaRG (AID 2283511)
In short: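 Differentiated HepaRG cells, 48 h exposure in serum-free induction medium with 0.5% DMSO; 8 concentrations, half-log from 100 uM, duplicate. KCNK1 mRNA by qRT-PCR, normalized to ACTB, GAPDH, POLR2A; bidirectional fit vs DMSO.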

[5] = read-out: Keratin 19 (KRT19), KRT19 (gene 3880); test: LTEA_HepaRG_KRT19: Life Technologies and Expression Analysis (LTEA) Assay for Keratin 19 (KRT19) using HepaRG (AID 2283512)
In short: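 KRT19 transcript levels, measured by Fluidigm qRT-PCR against three housekeeping genes, are fitted for gain or loss of signal relative to DMSO. Human HepaRG cells receive test chemicals (top 100 uM, half-log steps, 0.5% DMSO) for 48 hours.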

[6] = read-out: JUN Transcription Factor, JUN (gene 3725); test: LTEA_HepaRG_JUN: Life Technologies and Expression Analysis (LTEA) Assay for JUN Transcription Factor using HepaRG (AID 2283513)
In short: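 Differentiated HepaRG cells were exposed to chemicals for 48 h in serum-free induction medium, 8 concentrations from 100 uM in half-log steps, 0.5% DMSO vehicle, in duplicate. JUN mRNA was quantified by TaqMan qRT-PCR, normalized to ACTB, GAPDH, POLR2A.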

[7] = read-out: Lipase C (LIPC), LIPC (gene 3990); test: LTEA_HepaRG_LIPC: Life Technologies and Expression Analysis (LTEA) Assay for Lipase C (LIPC) using HepaRG (AID 2283514)
In short: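 HepaRG cells, 48 h after plating, treated in duplicate for 48 h in serum-free induction medium over 8 half-log concentrations from 100 uM, 0.5% DMSO. LIPC mRNA by TaqMan qRT-PCR normalized to ACTB/GAPDH/POLR2A; bidirectional fit versus DMSO.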

[8] = read-out: Lipoprotein lipase (LPL), LPL (gene 4023); test: LTEA_HepaRG_LPL: Life Technologies and Expression Analysis (LTEA) Assay for Lipoprotein lipase (LPL) using HepaRG (AID 2283515)
In short: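 Differentiated HepaRG cells, plated 48 h, then exposed 48 h in serum-free induction medium to 8 concentrations (top 100 uM, half-log steps) in 0.5% DMSO, duplicate. LPL mRNA measured by qRT-PCR, normalized to ACTB, GAPDH and POLR2A.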

[9] = read-out: MicroRNA 122 (MIR122), gene 406906; test: LTEA_HepaRG_MIR122: Life Technologies and Expression Analysis (LTEA) Assay for MicroRNA 122 (MIR122) using HepaRG (AID 2283516); further: the transcript read is the microRNA miR-122
In short: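 Differentiated human HepaRG cells were exposed 48 h in serum-free induction medium to eight half-log concentrations (top 100 uM, 0.5% DMSO). Transcript level was measured by TaqMan qRT-PCR, normalized to ACTB, GAPDH and POLR2A, and fitted bidirectionally versus DMSO.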

[10] = read-out: matrix metalloproteinase-10 (MMP10), MMP10 (gene 4319); test: LTEA_HepaRG_MMP10: Life Technologies and Expression Analysis (LTEA) Assay for matrix metalloproteinase-10 (MMP10) using HepaRG (AID 2283517)
In short: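 Differentiated HepaRG cells in serum-free induction medium exposed 48 h in duplicate to 8-point half-log series up to 100 uM in 0.5% DMSO. mRNA quantified by qRT-PCR, normalised to ACTB, GAPDH, POLR2A; bidirectional fit versus DMSO.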

MYC, MYC (gene 4609) = test: LTEA_HepaRG_MYC: Life Technologies and Expression Analysis (LTEA) Assay for MYC using HepaRG (AID 2283518)
In short: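 HepaRG, ~100,000 cells/well, collagen I; 48 h plating; serum-free induction medium; 48 h dosing, duplicate, 100 uM top, half-log, 0.5% DMSO; total RNA → qRT-PCR MYC; gain/loss fit vs DMSO.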

[11] = read-out: matrix metalloproteinase-3 (MMP3), MMP3 (gene 4314); test: LTEA_HepaRG_MMP3: Life Technologies and Expression Analysis (LTEA) Assay for matrix metalloproteinase-3 (MMP3) using HepaRG (AID 2283519)
In short: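 HepaRG cells (~100,000/well) in serum-free induction medium were dosed in duplicate for 48 h with an 8-point half-log series from 100 uM, 0.5% DMSO. MMP3 mRNA was quantified by Fluidigm TaqMan qRT-PCR, normalized to three housekeeping genes.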

[12] = read-out: Paternally Expressed 10 (PEG10), PEG10 (gene 23089); test: LTEA_HepaRG_PEG10: Life Technologies and Expression Analysis (LTEA) Assay for Paternally Expressed 10 (PEG10) using HepaRG (AID 2283520)
In short: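 Differentiated HepaRG cells, plated 48 h then switched to serum-free induction medium, were exposed in duplicate for 48 h to eight half-log concentrations topping at 100 uM in 0.5% DMSO. PEG10 mRNA was quantified by TaqMan qRT-PCR, normalised to ACTB, GAPDH and POLR2A.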

[13] = read-out: Nuclear factor NF-kappa-B p105 subunit (Homo sapiens) (UniProt P19838); test: LTEA_HepaRG_NFKB1: Life Technologies and Expression Analysis (LTEA) Assay for Nuclear Factor Kappa B Subunit 1 (NFKB1) using HepaRG (AID 2283521);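 on outcome: TaqMan qRT-PCR transcript normalised to ACTB GAPDH and POLR2A housekeeping genes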
In short: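 Differentiated human HepaRG cells in serum-free induction medium with 0.5% DMSO were exposed for 48 h to eight half-log concentrations, top 100 uM, in duplicate. NFKB1 mRNA measured by Fluidigm TaqMan qRT-PCR, normalised to ACTB, GAPDH and POLR2A; bidirectional fit versus DMSO.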

[14] = read-out: Protein phosphatase 2A (PPP2R4), PTPA (gene 5524); test: LTEA_HepaRG_PPP2R4: Life Technologies and Expression Analysis (LTEA) Assay for Protein phosphatase 2A (PPP2R4) using HepaRG (AID 2283522)
In short: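 Differentiated HepaRG cells in serum-free induction medium were exposed in duplicate for 48 h to eight concentrations, top 100 uM with half-log dilutions, in 0.5% DMSO. PPP2R4 mRNA was quantified by TaqMan qRT-PCR, normalized to ACTB, GAPDH and POLR2A.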

[15] = read-out: Phosphatase and tensin (PTEN), PTEN (gene 5728); test: LTEA_HepaRG_PTEN: Life Technologies and Expression Analysis (LTEA) Assay for Phosphatase and tensin (PTEN) using HepaRG (AID 2283523)
In short: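 HepaRG cells, 48 h after plating, exposed in duplicate for 48 h in serum-free induction medium to 8 half-log concentrations up to 100 uM (0.5% DMSO). PTEN mRNA by qRT-PCR, normalized to ACTB, GAPDH, POLR2A; bidirectional fit versus DMSO.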

[16] = read-out: solute carrier (SLC22A1), SLC22A1 (gene 6580); test: LTEA_HepaRG_SLC22A1: Life Technologies and Expression Analysis (LTEA) Assay for solute carrier (SLC22A1) using HepaRG (AID 2283524)
In short: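 Differentiated human HepaRG cells in serum-free induction medium, exposed 48 h in duplicate to 8-point half-log series from 100 µM top in 0.5% DMSO. SLC22A1 mRNA by TaqMan qRT-PCR normalized to ACTB, GAPDH, POLR2A; bidirectional fit versus DMSO.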

[17] = read-out: Pyruvate Dehydrogenase Kinase 4 (PDK4), PDK4 (gene 5166); test: LTEA_HepaRG_PDK4: Life Technologies and Expression Analysis (LTEA) Assay for Pyruvate Dehydrogenase Kinase 4 (PDK4) using HepaRG (AID 2283525)
In short: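 HepaRG cells plated 48 h, then switched to serum-free induction medium and exposed in duplicate for 48 h to 8 half-log concentrations from 100 uM in 0.5% DMSO. PDK4 mRNA measured by qRT-PCR, normalized to ACTB, GAPDH and POLR2A; bidirectional fit versus DMSO.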

[18] = read-out: NAD(P)H dehydrogenase [quinone] 1 (NQO1), NQO1 (gene 1728); test: LTEA_HepaRG_NQO1: Life Technologies and Expression Analysis (LTEA) Assay for NAD(P)H dehydrogenase [quinone] 1 (NQO1) using HepaRG (AID 2283526)
In short: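 Differentiated HepaRG cells, plated 48 h and then switched to serum-free induction medium, were exposed in duplicate for 48 h to 8-point half-log concentrations up to 100 uM in 0.5% DMSO. mRNA measured by qRT-PCR, normalized to ACTB, GAPDH, POLR2A; bidirectional fit versus DMSO.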

[19] = read-out: Nuclear factor erythroid 2-related factor 2 (Homo sapiens) (UniProt Q16236); test: LTEA_HepaRG_NFE2L2: Life Technologies and Expression Analysis (LTEA) Assay for Nuclear factor erythroid 2-related factor 2 (NFE2L2) Transcription Factor using HepaRG (AID 2283527);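 on outcome: TaqMan qRT-PCR transcript level normalised to ACTB GAPDH and POLR2A housekeeping genes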
In short: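 Differentiated human HepaRG cells, serum-free induction medium, exposed 48 h in duplicate to eight half-log concentrations up to 100 uM in 0.5% DMSO. NFE2L2 mRNA by Fluidigm TaqMan qRT-PCR, normalised to ACTB, GAPDH, POLR2A; bidirectional change versus DMSO.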

Nuclear factor NF-kappa-B p105 subunit (Homo sapiens), sequence (P19838 whole entry, looked up): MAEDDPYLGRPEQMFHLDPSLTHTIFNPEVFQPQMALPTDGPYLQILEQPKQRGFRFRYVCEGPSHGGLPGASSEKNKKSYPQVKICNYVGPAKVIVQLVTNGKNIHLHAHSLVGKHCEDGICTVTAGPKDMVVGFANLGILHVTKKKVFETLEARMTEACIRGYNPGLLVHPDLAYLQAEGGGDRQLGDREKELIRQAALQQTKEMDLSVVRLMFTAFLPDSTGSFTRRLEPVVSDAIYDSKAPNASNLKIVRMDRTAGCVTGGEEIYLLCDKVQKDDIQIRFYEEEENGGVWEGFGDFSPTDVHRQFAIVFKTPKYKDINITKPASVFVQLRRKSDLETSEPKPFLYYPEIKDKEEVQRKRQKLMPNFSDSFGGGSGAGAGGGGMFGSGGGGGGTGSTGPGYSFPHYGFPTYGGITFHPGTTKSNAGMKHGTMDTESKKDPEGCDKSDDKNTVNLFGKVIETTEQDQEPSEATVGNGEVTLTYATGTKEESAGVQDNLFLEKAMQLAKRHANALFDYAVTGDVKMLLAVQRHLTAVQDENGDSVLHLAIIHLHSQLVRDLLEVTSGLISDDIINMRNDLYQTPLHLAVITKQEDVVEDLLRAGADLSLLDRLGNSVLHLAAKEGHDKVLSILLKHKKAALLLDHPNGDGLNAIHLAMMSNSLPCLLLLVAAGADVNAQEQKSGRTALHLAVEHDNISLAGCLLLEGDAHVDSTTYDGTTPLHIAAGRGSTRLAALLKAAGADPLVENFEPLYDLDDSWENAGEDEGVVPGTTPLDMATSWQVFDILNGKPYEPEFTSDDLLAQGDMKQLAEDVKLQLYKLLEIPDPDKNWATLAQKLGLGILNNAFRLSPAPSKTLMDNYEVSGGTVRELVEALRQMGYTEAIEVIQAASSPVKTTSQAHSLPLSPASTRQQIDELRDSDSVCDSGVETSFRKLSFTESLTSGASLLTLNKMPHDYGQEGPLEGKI
Nuclear factor erythroid 2-related factor 2 (Homo sapiens), sequence (Q16236 whole entry, looked up): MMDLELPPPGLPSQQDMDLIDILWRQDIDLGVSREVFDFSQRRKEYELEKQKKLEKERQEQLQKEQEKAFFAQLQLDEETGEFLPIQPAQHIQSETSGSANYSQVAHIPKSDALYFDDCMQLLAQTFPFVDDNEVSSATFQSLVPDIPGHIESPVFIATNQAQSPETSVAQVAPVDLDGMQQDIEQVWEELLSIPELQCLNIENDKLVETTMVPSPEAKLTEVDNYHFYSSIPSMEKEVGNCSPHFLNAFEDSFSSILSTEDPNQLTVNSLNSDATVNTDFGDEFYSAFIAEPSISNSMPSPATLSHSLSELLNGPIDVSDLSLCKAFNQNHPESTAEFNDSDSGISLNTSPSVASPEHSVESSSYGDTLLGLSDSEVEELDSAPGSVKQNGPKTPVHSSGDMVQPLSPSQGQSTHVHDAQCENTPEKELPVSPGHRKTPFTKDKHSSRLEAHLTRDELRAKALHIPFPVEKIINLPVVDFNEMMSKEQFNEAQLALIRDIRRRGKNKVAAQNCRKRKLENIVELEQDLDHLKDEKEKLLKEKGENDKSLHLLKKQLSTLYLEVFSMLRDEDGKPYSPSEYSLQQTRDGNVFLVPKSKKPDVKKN

In the case of `CN[C@H]1CC[C@@H](c2ccc(Cl)c(Cl)c2)c2ccc(S(N)(=O)=O)cc21`, the AC50 [1] is reported as 57.7 µM (active), the AC50 [2] is reported as 77.4 µM (active) and the AC50 [3] is reported as 50 µM (active). For the same compound, the outcome [4] was “inactive”, the AC50 [5] was 10.9 µM (active) and the AC50 [6] was 94.5 µM (active). For the same compound, the AC50 [7] was 15.8 µM (active), the AC50 [8] was 11.9 µM (active) and the outcome [9] was “inactive”. The AC50 [10] was 66.4 µM (active), the outcome (MYC, MYC (gene 4609)) was “inactive” and the AC50 [11] was 84.1 µM (active). The outcome [12] was “inactive”, the AC50 [13] was 81.4 µM (active) and the AC50 [14] was 84.5 µM (active). For the same compound, the outcome [15] was “inactive”, the AC50 [16] was 22.4 µM (active) and the AC50 [17] was 83 µM (active). For the same compound, the outcome [18] was “inactive” and the AC50 [19] was 81.5 µM (active).
With `CN1CCN(Cc2cc(-c3ccc4[nH]c(=O)oc4c3)co2)[C@@H](c2ccc(F)cc2)C1` the outcome [1] was “inactive”, the AC50 [2] was 50 µM (active) and the outcome [4] was “inactive”. The AC50 [5] was 23.9 µM (active), the outcome [6] was “inactive” and the outcome [7] was “inactive”. For the same compound, the outcome [8] was “inactive”, the outcome [9] was “inactive” and the outcome [10] was “inactive”. The outcome (MYC, MYC (gene 4609)) was “inactive”, the outcome [11] was “inactive” and the AC50 [12] was 82.7 µM (active). The outcome [13] was “inactive”, the outcome [14] was “inactive” and the outcome [15] was “inactive”. The AC50 [16] was 50 µM (active), the AC50 [17] was 88.5 µM (active) and the outcome [18] was “inactive”. For the same compound, the outcome [19] was “inactive”.
In the case of `Cc1ccc(C)c(C)c1`, the outcome [1] is reported as “inactive”, the outcome [2] is reported as “inactive” and the outcome [3] is reported as “inactive”. The outcome [4] was “inactive”, the outcome [5] was “inactive” and the outcome [6] was “inactive”. For the same compound, the outcome [7] was “inactive”, the outcome [8] was “inactive” and the outcome [9] was “inactive”. The outcome [10] was “inactive”, the outcome (MYC, MYC (gene 4609)) was “inactive” and the outcome [11] was “inactive”. For the same compound, the outcome [12] was “inactive”, the outcome [13] was “inactive” and the outcome [14] was “inactive”. For the same compound, the outcome [15] was “inactive”, the outcome [16] was “inactive” and the outcome [17] was “inactive”. The outcome [18] was “inactive” and the outcome [19] was “inactive”.
